# According to the supplement of paper PMC9694430:
# Columns and labels:
# Assay in all cases: thermal shift delta Tm vs DMSO control; higher = stronger stabilization (binding)
# Conditions in all cases: 12.5 µM; protein concentration 2 µM
# [1] = compound: C/C(O)=C(\C#N)C(=O)Nc1cc(Br)ccc1Br
# Outline: (§1)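 Heating from 25°C to 95°C at 0.05°C/s, fluorescence was recorded for 19.5 μl wells of 2 μM E. coli-expressed, purified rice kinase domain in 100 mM potassium phosphate pH 7.5, 150 mM NaCl, 10% glycerol and 5 × SYPRO Orange with compound in DMSO. Boltzmann fits gave melting temperatures for this differential scanning fluorimetry assay. The shift reported is the mean of three replicates against the DMSO-only protein.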
# [2] = compound: CC(C)(C)c1cc(C=C(C#N)C#N)cc(Br)c1O
# Outline: as §1
# Tyrphostin 9 = compound: CC(C)(C)c1cc(C=C(C#N)C#N)cc(C(C)(C)C)c1O [Tyrphostin 9]
# Outline: as §1
# Aurora A Inhibitor I = compound: CCN1CCN(C(=O)Cc2ccc(Nc3ncc(F)c(Nc4ccc(C(=O)Nc5ccccc5Cl)cc4)n3)cc2)CC1 [Aurora A Inhibitor I]
# Outline: as §1
# Picropodophyllin (PPP) = compound: COc1cc([C@@H]2c3cc4c(cc3[C@H](O)[C@H]3COC(=O)[C@@H]23)OCO4)cc(OC)c1OC [Picropodophyllin (PPP)]
# Outline: as §1
# Anisomycin = compound: COc1ccc(C[C@H]2NC[C@H](O)[C@H]2OC(C)=O)cc1 [Anisomycin]
# Outline: as §1
# [3] = compound: COc1ccc(N(C(=O)Oc2c(C)cccc2C)c2ccnc(Nc3ccc(N4CCN(C)CC4)cc3)n2)c(OC)c1
# Outline: as §1
# [4] = compound: COc1ccc2c(c1)/C(=C/c1cnc[nH]1)C(=O)N2
# Outline: as §1
# [5] = compound: Cc1ccccc1-n1c(Cn2ncc3c(N)ncnc32)nc2cccc(C)c2c1=O
# Outline: as §1
# [6] = compound: Cn1cc(C2=C(c3cn(C4CCN(Cc5ccccn5)CC4)c4ccccc34)C(=O)NC2=O)c2ccccc21
# Outline: as §1
# [7] = compound: O=c1[nH]c2ccc(Cl)cc2c(N[C@@H]2CN3CCC2CC3)c1-c1nc2ccccc2[nH]1
# Outline: as §1
# 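Note: purified Escherichia coli-expressed rice kinase domain construct.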
# Chain of LOC_OS06G22820-cb001 (as listed by the source): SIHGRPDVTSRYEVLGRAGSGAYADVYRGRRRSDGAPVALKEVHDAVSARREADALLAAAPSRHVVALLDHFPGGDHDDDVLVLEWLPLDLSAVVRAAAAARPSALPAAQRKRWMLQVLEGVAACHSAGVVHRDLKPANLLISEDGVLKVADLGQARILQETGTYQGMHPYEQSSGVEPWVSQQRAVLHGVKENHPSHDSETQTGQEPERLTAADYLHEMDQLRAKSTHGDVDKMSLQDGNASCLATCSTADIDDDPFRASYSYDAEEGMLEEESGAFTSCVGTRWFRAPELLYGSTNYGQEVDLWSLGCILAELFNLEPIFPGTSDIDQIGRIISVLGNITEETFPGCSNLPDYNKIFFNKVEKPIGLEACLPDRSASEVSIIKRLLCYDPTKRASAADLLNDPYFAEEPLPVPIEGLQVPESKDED
# Chain of LOC_OS04G41100-cb001 (as listed by the source): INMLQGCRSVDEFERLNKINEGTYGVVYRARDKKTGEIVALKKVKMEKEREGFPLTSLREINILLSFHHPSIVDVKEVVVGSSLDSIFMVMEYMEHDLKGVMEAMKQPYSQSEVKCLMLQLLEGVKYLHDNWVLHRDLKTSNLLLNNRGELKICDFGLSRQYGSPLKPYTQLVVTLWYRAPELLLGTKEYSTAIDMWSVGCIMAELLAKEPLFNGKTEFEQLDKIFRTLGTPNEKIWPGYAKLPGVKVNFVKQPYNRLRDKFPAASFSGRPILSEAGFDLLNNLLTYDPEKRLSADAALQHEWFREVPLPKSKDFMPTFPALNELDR
# Chain of LOC_OS06G16330-cb003 (as listed by the source): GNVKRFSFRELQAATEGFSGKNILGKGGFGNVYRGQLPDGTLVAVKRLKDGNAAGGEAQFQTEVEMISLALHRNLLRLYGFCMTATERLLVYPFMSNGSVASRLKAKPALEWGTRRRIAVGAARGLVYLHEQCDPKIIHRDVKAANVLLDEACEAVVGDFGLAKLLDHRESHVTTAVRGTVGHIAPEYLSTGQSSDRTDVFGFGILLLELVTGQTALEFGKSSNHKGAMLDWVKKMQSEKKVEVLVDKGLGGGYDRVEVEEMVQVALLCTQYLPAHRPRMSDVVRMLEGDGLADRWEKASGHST
Target,thermal shift delta Tm [1],thermal shift delta Tm [2],thermal shift delta Tm (Tyrphostin 9),thermal shift delta Tm (Aurora A Inhibitor I),thermal shift delta Tm (Picropodophyllin (PPP)),thermal shift delta Tm (Anisomycin),thermal shift delta Tm [3],thermal shift delta Tm [4],thermal shift delta Tm [5],thermal shift delta Tm [6],thermal shift delta Tm [7]
LOC_OS05G30820-cb001,0.57 °C,1.27 °C,0.84 °C,1.39 °C,0.41 °C,0.89 °C,0.33 °C,0.99 °C,0.5 °C,0.82 °C,0.98 °C
LOC_OS02G17970-cb001,1.08 °C,2.06 °C,3.2 °C,0.33 °C,0.61 °C,0.2 °C,0.79 °C,0.72 °C,-0.06 °C,–,0.93 °C
LOC_OS01G02750-cb003,1.62 °C,1.02 °C,6.7 °C,0.26 °C,0.88 °C,0.6 °C,0.82 °C,2.97 °C,0.47 °C,-0.47 °C,4.52 °C
LOC_OS01G21960-cb002,1.38 °C,1.5 °C,4.31 °C,2.25 °C,0.41 °C,0.52 °C,0.61 °C,1.85 °C,0.03 °C,–,3.76 °C
LOC_OS04G57630-cb004,0.3 °C,0.11 °C,-0.37 °C,4.13 °C,0.26 °C,0.15 °C,0.3 °C,1.58 °C,-0.13 °C,-0.06 °C,1.43 °C
LOC_OS02G07810-cb001,1.72 °C,2.07 °C,2.29 °C,0.45 °C,0.15 °C,0.03 °C,0.73 °C,0.97 °C,0.6 °C,–,1.44 °C
LOC_OS05G28520-cb001,1.13 °C,0.45 °C,1.67 °C,0.67 °C,0.07 °C,0.12 °C,0.27 °C,0.94 °C,-0.36 °C,3.85 °C,0.32 °C
LOC_OS06G16330-cb003,1.18 °C,2.32 °C,0.83 °C,8.9 °C,0.19 °C,-0.28 °C,-0.04 °C,5.39 °C,-0.12 °C,–,6.83 °C
LOC_OS07G07230-cb001,0.39 °C,1.24 °C,0.49 °C,0.3 °C,0.63 °C,0.94 °C,0.5 °C,-0.03 °C,0.41 °C,0.68 °C,0.14 °C
LOC_OS04G41100-cb001,0.64 °C,0.96 °C,1.09 °C,1.62 °C,0.3 °C,0.43 °C,0.13 °C,3.1 °C,0.39 °C,1.42 °C,2.42 °C
LOC_OS06G22820-cb001,0.73 °C,1.01 °C,1.56 °C,-0.07 °C,0.27 °C,0.57 °C,0.55 °C,0.55 °C,0.41 °C,1 °C,0.64 °C
LOC_OS02G14120-cb001,0.47 °C,0.92 °C,3.24 °C,8.23 °C,0.5 °C,0.58 °C,0.02 °C,4.75 °C,-0.47 °C,–,7.91 °C
LOC_OS05G07850-cb002,1.58 °C,4.65 °C,0.08 °C,12.2 °C,-0.91 °C,0.21 °C,7.34 °C,8.01 °C,-0.57 °C,2.26 °C,8.76 °C
LOC_OS01G39600-cb002,0.11 °C,3.42 °C,–,3.74 °C,-0.4 °C,-0.07 °C,-0.58 °C,2.01 °C,0.35 °C,–,6.61 °C
LOC_OS02G45750-cb003,1.66 °C,-0.03 °C,0.99 °C,3.48 °C,0.36 °C,1.18 °C,2.08 °C,7.07 °C,-0.14 °C,0.32 °C,11.3 °C
LOC_OS05G16824-cb004,2.14 °C,-1.4 °C,-0.97 °C,7.48 °C,-3.09 °C,-4.31 °C,1.29 °C,8.5 °C,-1.77 °C,2.01 °C,15.4 °C
LOC_OS01G60330-cb001,1.6 °C,1.56 °C,4.55 °C,12.3 °C,0.72 °C,0.77 °C,1.23 °C,4.72 °C,-0.01 °C,–,10.8 °C
LOC_OS01G67340-cb003,1.03 °C,0.32 °C,-0.32 °C,0.7 °C,0.12 °C,0.35 °C,0.5 °C,4.84 °C,-0.48 °C,0 °C,2.48 °C
LOC_OS03G27990-cb004,0.81 °C,0.8 °C,0.88 °C,1.5 °C,0.02 °C,0.47 °C,0.54 °C,1.69 °C,-0.07 °C,0.11 °C,3.66 °C
